# Source: PubChem BioAssay (several laboratories)
# Compounds with a hit are over-represented: about 2% of the library has one in this group of screens.
# CCHF vOTU inh-1 = blocks the CCHF virus ovarian tumor domain protease. CCHFV vOTU protease, Pep-AMC fluorescence. inhibition, % at 11.5 µM. hit rate 0.55% among 370,000; note: 0% = vehicle wells with enzyme and 100% = no enzyme wells
# BJeLR lethal = BJeLR cell viability loss | inhibition, % (test concentration not listed) | AID 1554 | BJeLR (HRASV12) viability, CellTiter-Glo ATP luminescence, 48 h | hit rate 0.17% among 300,000; in the data active = inhibition above about 50%
# Y pestis TopoI = Y. pestis Topo-I inhibition via cleavage products. Y. pestis Topo-I cleavage product accumulation, plate reader. activity, % at 10 µM. hit rate 0.064% among 360,000. AID 504884; in the data active = activity above about 50%, passing the limit was not always enough
# PrP 5UTR inh = inhibition of PrP 5' UTR reporter expression; cell-based PrP 5' UTR mRNA reporter, plate reader; AID 488862; inhibition, % (no concentration beside the values); hit rate 0.35% among 340,000; in the data active = inhibition above about 52%; note: 0 = median of the neutral control wells
# PrPC TRFRET = reduces human prion protein on the cell surface; P04156; cell surface PrPC, TR-FRET read-out; inhibition, % at 13.8 µM; hit rate 0.43% among 370,000; in the data active = inhibition above about 24%; note: 0% = median of the test wells and 100% = reference compound wells
# PfHsp40 yeast = compounds rescuing yeast from Plasmodium falciparum HSP40 toxicity; S. cerevisiae expressing PfHsp40, growth rescue, ATP luminescence; growth rescue, % at 12.5 µM; hit rate 0.68% among 340,000; in the data active = growth rescue above about 28%, passing the limit was not always enough;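 note: yeast W303a lacking pdr1 and pdr3 grown in galactose medium; growth measured after three days at 30 °C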
# CCHF vOTU inh-2 = CCHFV vOTU protease inhibition, confirmation; shares compounds with CCHF vOTU inh-1; Recombinant CCHFV vOTU, Pep-AMC fluorescence; inhibition, % at 11.5 µM; hit rate 17% among 1,900; AID 686976
# An asterisk follows results filed as active; . = no result given. Cut-off read from the data, not from the text of the source, unless noted: active = inhibition above about 30%; inactive = the rest.
SMILES,CCHF vOTU inh-1,BJeLR lethal,Y pestis TopoI,PrP 5UTR inh,PrPC TRFRET,PfHsp40 yeast,CCHF vOTU inh-2
Cc1c(C(=O)O)cccc1-c1ccc(C=O)o1,36.4*,6.5,1.4,-16.2,5.9,0.9,-18.9
C#CCNC(=O)C[C@@H]1C(=O)N2CCCC3=C2[C@@]1(C(=O)OC)CCCC3,1.0,.,.,.,-4.1,.,.
COc1ccc2ccccc2c1C1CC(=O)N2CN(Cc3ccco3)CSC2=C1C#N (stereo not given),33.2*,-7.7,1.1,-55.6,-2.9,-0.2,22.4
Cc1nnc(N/N=C/c2cc([N+](=O)[O-])c(N3CCC(C)CC3)cc2N2CCC(C)CC2)n1N,96.2*,-0.8,13.1,-14.9,4.8,0.0,-3.4
Cc1cc2c(cc1C)C(=O)C(Br)=C(N)C2=O,78.0*,.,20.8,-34.4,-6.9,-1.0,57.5*
Cc1oc2c(c1C(=O)N1CCC(C)CC1)C(=O)c1ccccc1C2=O,31.7*,42.4,.,.,-43.5,.,15.6
COc1ccc(CC(=O)Nc2cccc(-c3csc(C)n3)c2)cc1,13.6,-7.8,6.2,-2.7,-5.1,4.8,.
COC(=O)CN1CCN(C(=O)c2csc(-c3ccccc3)n2)CC1,-3.9,.,.,.,-0.7,.,.
S=C(NCCSCc1ccc(Cl)c(Cl)c1)Nc1ccccc1,7.3,1.1,0.9,-7.2,8.1,1.3,.
O=C(CSc1ccccn1)Nc1ccc(NC(=O)CSc2ccccn2)cc1,-4.5,-1.5,8.7,-21.1,-8.7,-1.9,.
CC(=O)Nc1ccc(NC(=O)C(=O)NCC(c2ccco2)N2CCc3ccccc32)cc1 (stereo not given),-15.7,4.9,-3.8,-13.4,6.0,-0.6,.
Cc1nc2cc(-c3ccc(Cl)cc3)nn2c(C)c1CCC(=O)NC(C)c1ccc2c(c1)OCCO2 (stereo not given),-8.5,2.6,30.4,40.2,-1.0,2.1,.
Cc1cc(N2CCNC[C@@H]2C)ccc1N1CCS(=O)(=O)CC1,-11.5,.,.,.,-3.3,.,.
Cc1ccccc1S(=O)(=O)N(C)C[C@@H]1OCc2cn(nn2)CCCC(=O)N([C@@H](C)CO)C[C@H]1C,5.7,.,.,.,-1.9,.,.
C[C@@H]1CCCCO[C@@H](CN(C)Cc2ccc(C(=O)O)cc2)[C@@H](C)CN([C@H](C)CO)C(=O)c2cc(NS(C)(=O)=O)ccc2O1,-2.1,.,.,.,-7.7,.,.
CN(C)CCCNc1cc(O)c2ncccc2c1,92.4*,.,-8.8,-8.5,-56.3,0.5,94.2*
Cc1ccc(C(=O)N2CCCC(Nc3ccc(F)cc3)C2)cc1C (stereo not given),30.3*,-2.8,14.9,-23.7,4.5,1.5,4.3
NC1=C(Br)C(=O)c2ccccc2C1=O,90.6*,5.1,-0.2,-23.3,-41.9,7.5,98.6*
C[C@@H]1CN(C(=O)OC(C)(C)C)CCN1c1ccc(N2CC[C@H](O)C2)c(C#N)c1,48.2*,.,.,.,9.4,.,-15.5
Cc1ccc(S(=O)(=O)Nc2ccc3c4c(cccc24)CC3)c(C)c1,-1.9,27.6,13.9,-26.3,6.9,0.8,.
CC(C)(C)C(=O)Nc1ccc(C(=O)NCc2cccnc2)cc1,-8.2,2.9,1.5,-9.9,-0.7,0.0,.
Cc1ccc2c(c1)c1c(n2CC(O)CNC2CCCCC2)CCCC1 (stereo not given),64.5*,8.8,-16.1,8.8,8.1,0.7,-11.6
CCN=C1NC(c2ccc(C(F)(F)F)cc2)C(C(=O)OC)=C(C)N1Cc1cccc(C(F)(F)F)c1 (stereo not given),22.2,.,.,.,-6.0,.,.
Cc1cccc(C(=O)N[C@@H](C)C(=O)N2CCN(c3ncccn3)CC2)c1,34.1*,.,-5.7,.,1.3,-0.9,-26.8
O=C(NCc1ccccc1Cl)C1CCCN(c2nc3ccccc3o2)C1 (stereo not given),2.2,.,.,.,-2.1,.,.
SMILES,CCHF vOTU inh-1,BJeLR lethal,Y pestis TopoI,PrP 5UTR inh,PrPC TRFRET,PfHsp40 yeast,CCHF vOTU inh-2
CCc1nnc(N/N=C/c2ccc(N3CCC(C)CC3)c([N+](=O)[O-])c2)n1N,88.0*,4.6,-11.0,6.1,-17.8,-0.4,-4.7
CC(C)(C)OC(=O)N1CCCC(C(=O)Nc2cccc(C(=O)NCCCc3ccccc3)c2)C1 (stereo not given),31.3*,.,14.4,-12.5,10.1,1.5,1.0
CN=C(Nc1ccc(Cl)cc1)c1ccc(C(F)(F)F)cc1,35.8*,2.7,9.0,-26.3,3.6,1.3,-4.7
CCCCCCC[C@H](N)[C@H](O)C(=O)N(C)[C@@H](CCS(C)=O)C(=O)N[C@@H](Cc1ccc(O)cc1)C(=O)O (stereo not given in full),.,.,.,.,-3.0,.,.
Cc1nc2c(=O)n(C)c(=O)nc-2n(C)n1,101.5*,36.0,-4.5,-7.2,25.5*,-0.8,98.7*
CC1=C(C(=O)N(C(C)C)C(C)C)CC(CC(=O)NCc2cccc3ccccc23)C(=O)N1CCCN1CCCC1=O (stereo not given),5.6,.,.,.,-4.5,.,.
C[C@@H]1CN(c2ccc(N3CCN(C(=O)OC(C)(C)C)C[C@@H]3C)cc2C#N)CCN1Cc1ccccc1,-10.2,.,.,.,5.8,.,.
CCOC(=O)c1c(C)oc2c1c(C=NCC1CCCO1)c(O)c1ccccc12 (stereo not given),35.4*,-1.3,13.1,-13.0,14.1,-1.2,53.3*
CNc1nc(N)c([N+](=O)[O-])c(Nc2cccc(Br)c2)n1,.,.,.,.,0.4,.,.
O=C1NC[C@H](Cc2ccccc2)N(C[C@@H]2CCCN2C[C@H](Cc2ccccc2)N2C[C@H](Cc3ccccc3)N(CC3CCCCC3)C(=O)C2=O)C1=O,29.6*,.,.,.,1.0,.,2.8
CCCCN(C)C(=O)CSc1nnc(-c2cc(OC)c(OC)c(OC)c2)o1,13.6,.,.,.,3.8,.,.
Cc1ccc(/C=C/C(=O)Nc2nccs2)o1,51.1*,5.9,6.7,-6.7,-12.1,5.6,1.6
O=C(/C=C/c1ccc([N+](=O)[O-])s1)N1CCCCC1,32.2*,3.3,3.7,16.2,-21.9,-2.1,32.0*
CCCCCN1CCCCC(NC(=O)c2ccccc2OC)C1=O (stereo not given),-4.1,.,.,.,4.0,.,.
O=C(O)CC1S/C(=N/N=C/c2ccc(-c3ccc(Cl)cc3[N+](=O)[O-])o2)NC1=O (stereo not given),36.0*,-15.5,13.4,-18.5,-12.0,1.5,15.2
CC1(Cc2cccc(C(F)(F)F)c2)C(=O)Nc2ccc(-c3ccc(F)c(Cl)c3)cc21 (stereo not given),31.9*,.,8.7,.,9.5,.,-1.0
Cc1ccc(NC(=O)CSc2nnc(-c3cc(-c4ccc(Cl)cc4)n[nH]3)n2N)cc1,99.1*,.,.,.,-6.9,.,-1.3
CC(C=NN=C1C(=O)Nc2ccccc21)=Cc1ccccc1,3.1,.,.,.,-2.4,.,.
CCN(CC)c1ccc(/C=N/n2nnnc2N)c(O)c1,4.2,3.0,-1.1,-41.6,-4.2,-0.1,.
